# Results: PubChem BioAssay (NCATS)
# Inconclusive results are not listed. A call without a number means that no potency is given here. Unmarked numbers belong to inactive results. Activity calls are given as the source filed them. The call rests on the fitted dose curve; in most records, active means well fitted cell-killing curve with a large enough effect; inconclusive means small, poorly fitted or top-dose-only effect, or effect the other way; inactive means flat fitted curve, though single readings scatter.
# System: Hek293T
# Test: Primary qHTS to identify gynecologic anti-cancer compounds using libraries of approved drugs and bioactive compounds (AID 1345084); further: nearly all actives have a fitted effect of over 55% in size
# Conditions: Gynecologic cancer cell panel viability, ATPlite luminescence, 48 h, control line for the selectivity index; series mostly up to 57.5 µM
# Method in brief: (§1)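 Five-concentration response, 48 h; readout is ATP-driven luciferase luminescence.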
SMILES,Potency,"activity change, negative = cytotoxicity"
C(#Cc1cccc(CN2CCOCC2)c1)CCN1CCCCC1,inactive,–
COc1cc(C)c(C(=O)O[C@H]2[C@@H](O)[C@H](n3ccc(=O)[nH]c3=O)O[C@@H]2CO)c(OC)c1,inactive,–
C[C@@]12C[C@]3(O)O[C@H](O1)[C@]1(COC(=O)c4ccccc4)[C@H]3C[C@@]12O[C@@H]1O[C@H](COC(=O)c2ccccc2)[C@@H](O)[C@H](O)[C@H]1O,inactive,–
C[C@@H]1O[C@@H](O[C@H]2[C@H](O)[C@@H](C(=O)O)O[C@@H](O[C@H]3CC[C@@]4(C)C(CC[C@]5(C)C4CC=C4C6CC(C)(C)CC[C@]6(C(=O)O)CC[C@]45C)C3(C)C)[C@@H]2O[C@@H]2O[C@H](CO)[C@@H](O)[C@H](O)[C@H]2O)[C@H](O)[C@H](O)[C@H]1O (stereo partly specified),–,-9.05% [at 11.6 µM]
CC(=O)N1CCN(NC(=O)c2ccc(F)cc2)CC1,inactive,–

# System: JEG-3
# Test: as above
# Conditions: Gynecologic cancer cell panel viability, ATPlite luminescence, 48 h; series mostly up to 57.5 µM
# Method in brief: as §1
SMILES,Potency,"activity change, negative = cytotoxicity"
C[C@]12CCC[C@](C)(C(=O)O)C1CCC13C=C(CO)C(CCC12)C3 (stereo partly specified),inactive,–
O=C(c1ccc(C#Cc2cccc(F)c2)cn1)N1CC2CC2C1 (stereo unspecified),inactive,–
C[C@H]1[C@H](C)CC[C@]2(C(=O)O)CC[C@]3(C)C(=CC[C@@H]4[C@@]5(C)C[C@@H](O)[C@H](O)[C@@](C)(CO)[C@@H]5CC[C@]43C)[C@H]12,inactive,–
C/C=C/C=C/C(CC(=O)O)Nc1ccc(C=O)cc1 (stereo unspecified),inactive,–
C[C@@H]1O[C@@H](O[C@H]2[C@H](OC(=O)[C@]34CCC(C)(C)C[C@H]3C3=CCC5[C@@]6(C)C[C@H](O)[C@H](O[C@@H]7O[C@H](CO)[C@@H](O[C@@H]8O[C@H](CO)[C@@H](O)[C@H](O)[C@H]8O)[C@H](O)[C@H]7O)[C@@](C)(CO)C6[C@H](O)C[C@@]5(C)[C@]3(C)C[C@H]4O)OC[C@H](O)[C@@H]2O)[C@H](O)[C@H](O)[C@H]1O[C@@H]1OC[C@@H](O)[C@H](O[C@@H]2OC[C@](O)(CO)[C@H]2O)[C@H]1O (stereo partly specified),–,7.67% [at 6.55 µM]
CC(C)(O)c1ccc2c(c1)C(=O)CC1[C@](C)(CO)CCC[C@]21C (stereo partly specified),inactive,–
CC(=O)C1CCC2(C)C3=C(CCC12C)C1(C)CCC(=O)C(C)(C)C1CC3 (stereo unspecified),inactive,–
C[C@@H]1C/C=C/C=C\C=C\C=C\[C@H](O[C@@H]2O[C@H](C)[C@@H](O)[C@H](N)[C@@H]2O)C[C@@H]2O[C@](O)(C[C@@H](O)C[C@H]3O[C@@H]3/C=C/C(=O)O1)C[C@H](O)[C@H]2C(=O)O,inactive,–
COC(=O)C[C@@H]1C(C(=O)O)=CO[C@@H](O[C@@H]2O[C@H](CO)[C@@H](O)[C@H](O)[C@H]2O)/C1=C\COC(=O)/C=C\c1ccccc1,inactive,–
CC1CCC2C(C(=O)O)=CC3C(O)C(C)(C)CC123 (stereo unspecified),inactive,–
CC(C)(O)/C=C1/C(=O)C(C)(C)C(=O)C(C)(C)C1(O)O[C@@H]1O[C@H](COC(=O)c2cc(O)c(O)c(O)c2)[C@@H](O)[C@H](O)[C@H]1O (stereo partly specified),inactive,–
Cc1cc(O)c(C(C)C)cc1O[C@@H]1O[C@H](CO)[C@@H](O)[C@H](O)[C@H]1O,inactive,–
O=C1CC(c2ccc([N+](=O)[O-])cc2)=NN1c1ccccc1,inactive,–
C=C1[C@H]2[C@H](O[C@@H]3O[C@H](COC(=O)/C=C/c4cc(OC)c(O)c(OC)c4)[C@@H](O)[C@H](O)[C@H]3O)OC=C(C(=O)O)[C@H]2C[C@@H]1O,inactive,–
C/C=C(\C)C(=O)OC[C@H]1O[C@H](O[C@H]2O[C@H](CO)[C@@H](OC(=O)/C(C)=C/C)[C@H](O)[C@H]2O[C@@H]2O[C@H](CO)[C@@H](O)[C@H](O)[C@H]2O)[C@H](O[C@@H]2O[C@H](CO)[C@@H](O)[C@H](O)[C@H]2O)[C@@H](O)[C@@H]1O,–,2.7% [at 11.6 µM]
CN1CC[C@@H](NC(=O)Nc2ccc(C#N)cc2)C[C@@H]1c1nc2ccccc2[nH]1,inactive,–
O=C(O)c1cc(O[C@@H]2O[C@H](CO[C@@H]3OC[C@@H](O)[C@H](O)[C@H]3O)[C@@H](O)[C@H](O)[C@H]2O)c2ccccc2c1O,inactive,–
O=c1ccn(C2OC(CO)C(O)C2O)c(=O)[nH]1 (stereo unspecified),inactive,–
Clc1ccc(CN[C@H]2CCN(c3ncc(Br)cn3)C2)c(Cl)c1,inactive,–
C=C1C(=O)OC2/C=C(\C)CC/C=C(\C(=O)O)CC/C=C(\C)CCC12 (stereo unspecified),inactive,–
C=CC1(C)C=C2C(=O)CC3C(C)(C)CCCC3(C(=O)O)C2(O)CC1 (stereo unspecified),inactive,–
